The structures appear in SMILES notation. The source made the active and inactive calls.

A short description of one test: HepG2 liver cancer cell viability effects, profiling panel, resazurin fluorescence, 24 h, PK04 Diversity Set (AID 1172). Also: test concentration not given here. The settings on record: higher = more signal. On the technique in general: Alamar Blue is a resazurin reagent that responds to reducing activity.
Turning to `COCCCNC(=O)[C@@]1(c2ccc([N+](=O)[O-])cc2)CC(=O)N(C(C)C)[C@@H]1c1ccc(CO)cc1`, the z-score was 0.145. With `C=CCC(OC(C)=O)[C@@H]1[C@@H](N(Cc2cccc3ccccc23)C(=O)c2cccc3ccccc23)c2cc(OCCCO)ccc2N1C(=O)c1ccc2ccccc2c1` (some centres undefined), the z-score turned out to be 0.628. The compound `CC(C)C[C@@H]1NC(=O)[C@H]2C[C@@H](C(=O)NCCCCCN)[C@@H](c3cccc(OCCO)c3)N2C1=O` had a z-score of -0.604.

As for `COC(=O)[C@@]1(Cc2ccccc2)[C@H]2c3cc(C(=O)N4CCCC4)n(CCSCCO)c3C[C@H]2CN1C(=O)c1ccccc1`, the z-score was -1.19. Take `CCOC(=O)C1=C[C@@H](C(C)(C)C)N(S(=O)(=O)c2ccc(C)cc2)[C@H]1c1ccccc1`: the z-score was -0.159. For the compound `C=CCN1C(=O)[C@]2(O[C@H](CCO)[C@@H]([Si](C)(C)c3ccc(OC)cc3)[C@@H]2C)c2cc(NC(=O)c3ccc(OC)cc3)ccc21`, the z-score is -4.24. With `COCCOC(=O)N1C(=O)[C@@]2(c3cc(C#Cc4ccc(OC)cc4)ccc31)[C@H](C(=O)NC[C@H](O)c1ccccc1)[C@H]1C(=O)O[C@H](c3ccccc3)[C@H](c3ccccc3)N1[C@@H]2c1ccc(OCCO)cc1`, the z-score was determined as 1.21.

In turn, `CCc1cccc(NC(=O)O[C@H]2[C@H](OC(=O)Nc3ccccc3)[C@H](OC(=O)Nc3ccccc3)[C@@H](OC)O[C@@H]2CO)c1` showed a z-score of -3.47.

A short description of a further test: basal S. cerevisiae growth modulation, no modifier, primary screen, OD600, strain BY4716, 24 h, basal condition (AID 1173). To be noted: OD600, 24 h, higher = more signal, called active from +8 up or from −8 down.
On to `Cc1ccc(S[C@]2(C(=O)NC(C)C)CC(=O)N(C(C)C)[C@@H]2c2ccc(CO)cc2I)cc1`, for which the z-score was -2.15 (inactive). For the compound `C=C(/C(=C/C[C@@H](OC(C)=O)c1ccc(CO)o1)c1cc(C(=O)OC)ccc1OC)C(C)C`, the z-score is -0.367 (inactive). Consider `COc1ccc(CCNC(=O)[C@@]2(Cc3ccccc3I)c3ccccc3C(=O)N(Cc3ccccc3Cl)[C@H]2c2ccc(CO)cc2)cc1`, for which the z-score is -0.564 (inactive). Consider `COCCCNC(=O)[C@@]1(Sc2ccc(C)cc2)CC(=O)N(Cc2ccccc2Cl)[C@@H]1c1ccc(CO)cc1I`, for which the z-score is -3.06 (inactive). On to `COc1cc(C(O)C2C=CC3C(=O)N(Cc4ccccc4)C(=O)C3N2n2cnnc2)cc(OC)c1OC` (centres undefined), for which the z-score was -0.786 (inactive).

With `[N-]=[N+]=Nc1ccccc1C[C@]1(C(=O)NCc2ccccc2)COC(c2ccc(OCCCO)cc2)=N1`, the z-score is 0.858 (inactive). On to `Cc1ccc(S[C@]2(C(=O)NCc3ccccc3)CC(=O)N(Cc3cc(C(F)(F)F)cc(C(F)(F)F)c3)[C@@H]2c2ccc(CO)cc2I)cc1`, for which the z-score was -3.9 (inactive).

Regarding `COc1cc2c(cc1OC)CN(C(=O)[C@@H]1[C@H]3C(=O)O[C@H](c4ccccc4)[C@H](c4ccccc4)N3[C@H](c3ccc(O)cc3)[C@@]13C(=O)Nc1ccc(C#CCCO)cc13)CC2`, the z-score is 1.03 (inactive). Consider `Cc1ccccc1C(O)C1C=CC2C(=O)NC(=O)C2N1Nc1ccc(Cl)cc1Cl` (centres undefined), for which the z-score was -9.05 (active).

With `C=CCC(OC(C)=O)[C@@H]1[C@@H](N(Cc2ccc(-c3cccc(C(F)(F)F)c3)o2)C(=O)c2ccc(C)cc2)c2cc(OCCCO)ccc2N1C(=O)Cc1ccc(OC)cc1` (some centres undefined), the z-score is -0.455 (inactive). Take `COc1ccc([Si](C)(C)[C@@H]2[C@@H](CC(=O)N3Cc4ccccc4C[C@H]3CO)O[C@]3(C(=O)N(Cc4ccc(N5CCC5=O)cc4)c4ccccc43)[C@H]2C)cc1`: the z-score is 0.457 (inactive).

Regarding `Cc1ccc(S[C@]2(C(=O)NC(C)C)CC(=O)N(Cc3ccccc3Cl)[C@@H]2c2ccc(CO)cc2)cc1`, the z-score was -0.624 (inactive). For the compound `CCOC(=O)C[C@H]1[C@H](OC(=O)c2ccc(-c3ccccc3)cc2)[C@@H](NC(=O)CC(C)C)c2cc(OCCCO)ccc2N1C(=O)c1ccccc1`, the z-score was 1.28 (inactive). `C=C(C(=O)CC[C@H](OC(=O)c1ccccc1-c1ccccc1C(=O)O)c1ccccc1OCCO)C(C)C`: the z-score is -1.04 (inactive). On to `COCCOC(=O)N1C(=O)[C@@]2(c3cc(C#CC4=CCCCC4)ccc31)[C@H](c1ccc(O)cc1)N1[C@H](c3ccccc3)[C@H](c3ccccc3)OC(=O)[C@H]1[C@@H]2C(=O)NC[C@H](O)c1ccccc1`, for which the z-score was 0.237 (inactive). Take `NC(=O)[C@H]1[C@@H]2C(=O)O[C@@H](c3ccccc3)[C@@H](c3ccccc3)N2[C@@H](c2ccc(O)cc2)[C@]12C(=O)Nc1ccc(C#CC3=CCCCC3)cc12`: the z-score is 0.137 (inactive).

`CC1CC/C=C\[C@H]2OC34C=CCN(C(C)(C)C)C(=O)[C@H]3N(C(CO)C(C)C)C(=O)[C@@H]4C2C(=O)O1` (some centres undefined): the z-score was -0.154 (inactive). Regarding `O=C(NCCN1CCOCC1)[C@@H]1c2ccccc2C(=O)N(Cc2ccccc2)[C@H]1c1ccc(CO)cc1`, the z-score is 0.476 (inactive).

With `CC(C)CCC[C@@H](C)[C@H]1CC[C@@]2(C)C3=C(CC[C@]12C)[C@@]1(C)CC[C@H](OC(=O)c2ccccc2)C(C)(C)C1CC3` (some centres undefined), the z-score is 0.436 (inactive). As to `C[C@]1(C(=O)O)c2ccccc2C(=O)N(Cc2ccc(OC(F)(F)F)cc2)[C@H]1c1ccc(CO)cc1`, the z-score was -0.847 (inactive).

Take `C=CCNC(=O)[C@H]1[C@@H]2C(=O)O[C@@H](c3ccccc3)[C@@H](c3ccccc3)N2[C@@H](c2ccc(O)cc2)[C@]12C(=O)N(C(=O)OCCOC)c1ccc(C#CCC(C(=O)OC)C(=O)OC)cc12`: the z-score was 1.34 (inactive).

Take `CCCNC(=O)[C@@]1(Sc2ccc(C)cc2)CC(=O)N(C(C)C)[C@@H]1c1ccc(CO)cc1I`: the z-score was -1.18 (inactive). Same read-out and setting: in the case of `COc1ccc([Si](C)(C)[C@H]2[C@H](CCO)O[C@@]3(C(=O)N(Cc4ccccc4)c4ccc(N5CCOC5=O)cc43)[C@@H]2C)cc1` it was 1.12 (inactive); in that of `C=CC1c2cc(O)c(OC)cc2CCN1Cc1ccc([N+](=O)[O-])o1` (centres undefined), 0.193 (inactive); in that of `CCCCC(=O)N(CCN1CCOCC1)[C@@H]1CC(C(=O)NCCO)=C[C@H](Oc2c(I)cc(CO)cc2OC)[C@H]1O`, -1.23 (inactive). Consider `C=C[C@@H](C)[C@@H](OC(=O)Nc1ccc(SC)cc1)c1ccc(OCCO)cc1`, for which the z-score was -3.68 (inactive). For the compound `CC(C)C[C@@H]1NC(=O)CNC(=O)[C@@]23C(=O)N[C@@H](Cc4ccccc4)C2[C@H](C)[C@@]2(C)O[C@H]2C3/C=C/C/C=C\CNC1=O` (some centres undefined), the z-score is 0.205 (inactive). As for `Cc1c(NC(=O)/C(C#N)=C/c2ccccc2Cl)c(=O)n(-c2ccccc2)n1C`, the z-score was -1.08 (inactive). Still for that read-out and setting: next, `COCCCNC(=O)[C@@]1(c2ccc([N+](=O)[O-])cc2)CC(=O)N(C(C)C)[C@@H]1c1ccc(CO)cc1`: -0.569 (inactive). Still for that read-out and setting: next, `C=CCC(OC(C)=O)[C@@H]1[C@@H](N(Cc2cccc3ccccc23)C(=O)c2cccc3ccccc23)c2cc(OCCCO)ccc2N1C(=O)c1ccc2ccccc2c1` (some centres undefined): -0.775 (inactive). In the case of `CC(C)C[C@@H]1NC(=O)[C@H]2C[C@@H](C(=O)NCCCCCN)[C@@H](c3cccc(OCCO)c3)N2C1=O`, the z-score is -0.122 (inactive). Still for that read-out and setting: next, `COC(=O)[C@@]1(Cc2ccccc2)[C@H]2c3cc(C(=O)N4CCCC4)n(CCSCCO)c3C[C@H]2CN1C(=O)c1ccccc1`: 0.712 (inactive); `CCOC(=O)C1=C[C@@H](C(C)(C)C)N(S(=O)(=O)c2ccc(C)cc2)[C@H]1c1ccccc1`: 1.53 (inactive); `C=CCN1C(=O)[C@]2(O[C@H](CCO)[C@@H]([Si](C)(C)c3ccc(OC)cc3)[C@@H]2C)c2cc(NC(=O)c3ccc(OC)cc3)ccc21`: -1.07 (inactive). For the compound `COCCOC(=O)N1C(=O)[C@@]2(c3cc(C#Cc4ccc(OC)cc4)ccc31)[C@H](C(=O)NC[C@H](O)c1ccccc1)[C@H]1C(=O)O[C@H](c3ccccc3)[C@H](c3ccccc3)N1[C@@H]2c1ccc(OCCO)cc1`, the z-score was 1.95 (inactive). In the case of `CCc1cccc(NC(=O)O[C@H]2[C@H](OC(=O)Nc3ccccc3)[C@H](OC(=O)Nc3ccccc3)[C@@H](OC)O[C@@H]2CO)c1`, the z-score is 0.885 (inactive).

Source of the values: PubChem BioAssay.
